TDP1 cell CPT = DT40-hTDP1 cell growth loss with CPT. chicken DT40 Tdp1-/-;hTDP1 cells + 20 nM CPT, ATP luminescence, 48 h. Potency, µM (series often up to 46.2 µM), most hits filed as inhibitors. 420,000 compounds, 12% hits. AID 686979; further: nearly all actives have a fitted effect of over 55% in size
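Cell growth measured by CellTiter-Glo luminescence after a minimum 48 h, 37 C compound exposure with 20 nM CPT in Tdp1-knockout DT40 cells stably expressing hTDP1, seeded 400/well; qHTS titration format.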
12-LOX inh = inhibitors of human 12S-lipoxygenase ALOX12 | purified 12hLO, xylenol orange hydroperoxide absorbance | P18054 | Potency, µM (doses to about 108 µM), hits mostly inhibitors | 580,000 compounds, 1.1% hits
Target sequence (P18054 whole entry, looked up): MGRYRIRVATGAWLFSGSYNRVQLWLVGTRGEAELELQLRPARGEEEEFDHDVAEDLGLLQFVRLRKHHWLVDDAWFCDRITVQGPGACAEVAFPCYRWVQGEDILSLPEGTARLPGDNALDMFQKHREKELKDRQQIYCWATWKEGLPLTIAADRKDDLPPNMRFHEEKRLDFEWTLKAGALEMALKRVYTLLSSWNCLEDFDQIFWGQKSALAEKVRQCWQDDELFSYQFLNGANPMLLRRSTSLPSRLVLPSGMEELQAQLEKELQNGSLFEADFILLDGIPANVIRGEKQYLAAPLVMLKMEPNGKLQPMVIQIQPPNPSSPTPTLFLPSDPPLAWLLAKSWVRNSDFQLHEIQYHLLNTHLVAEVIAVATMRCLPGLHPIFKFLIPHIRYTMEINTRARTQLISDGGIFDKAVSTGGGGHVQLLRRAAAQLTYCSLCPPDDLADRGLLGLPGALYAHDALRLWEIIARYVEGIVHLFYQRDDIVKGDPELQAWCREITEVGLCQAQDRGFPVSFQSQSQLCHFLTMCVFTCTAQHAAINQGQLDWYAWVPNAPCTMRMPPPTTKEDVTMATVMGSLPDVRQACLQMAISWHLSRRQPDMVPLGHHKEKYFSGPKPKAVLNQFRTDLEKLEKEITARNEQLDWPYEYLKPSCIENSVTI
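Hydroperoxide product was detected by ferrous iron/xylenol orange as the 573 to 405 nm absorbance ratio. Arachidonic acid at 40 uM (final) was turned over for 30 min at room temperature by 150 nM human 12hLO, pH 7.0 Hepes buffer, after 15 min compound preincubation.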
HT1080-NT tox = kills 2HG-producing HT-1080-NT fibrosarcoma cells | HT-1080-NT fibrosarcoma viability, CellTiter-Glo ATP luminescence, 48 h | Potency, µM (doses to about 46.1 µM), actives largely listed as cytotoxic | 360,000 compounds, 1.6% hits | AID 686970;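 further: NT is the 2HG producing partner of a matched IDH1 knockdown line; nearly all actives have a fitted effect of over 55% in size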
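Viability by CellTiter-Glo luminescence after 48 h compound exposure at 37C of HT-1080-NT cells (750/well, RPMI, 5% FBS). % activity scaled between DMSO wells and medium-only wells, then curve-fitted and categorized by curve class.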
HT1080 IDH1KD tx = toxicity to HT-1080 IDH1 knockdown cells (counter line); Potency, µM (titrated, usually from 46.1 µM), usual class: cytotoxic; HT-1080 IDH1 knockdown viability, ATP luminescence, 48 h; 360,000 compounds, 2% hits
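Assay cells: HT-1080 with IDH1 knockdown, 750 per well, RPMI/5% FBS. Exposure: 48 h at 37 °C following 2 h pre-incubation. Read: CellTiter-Glo luminescence; fitted concentration-response, curve class assigned.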
TDP1 cell noCPT = qHTS for Inhibitors of human tyrosyl-DNA phosphodiesterase 1 (TDP1): qHTS in cells in absence of CPT. DT40 Tdp1-/- hTDP1 cells, no CPT, ATP luminescence, 48 h. AID 686978, 2013. Potency, µM (doses to about 46.2 µM), most hits filed as inhibitors. 420,000 compounds, 15% hits; further: nearly all actives have a fitted effect of over 55% in size
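Camptothecin absent (DMSO only). Human TDP1-complemented DT40 knockout cells, 400 cells/well, 37 °C for minimum 48 hr; ATP measured via CellTiter-Glo, 30 min dark incubation, luminescence.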
IL-1B inflam inh = inflammasome signaling inhibition, IL-1 beta readout; THP-1 LPS/ATP IL-1B secretion, AlphaLISA, 16 h; stronger effect = lower value; activity change, % at 57.5 µM; 360,000 compounds, 4.7% hits; in the data active means activity change below about -50%; inconclusive means mostly about -30% to -49%
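Secreted IL-1B measured by AlphaLISA bead assay after 16 h compound exposure of THP-1 cells; compounds (final up to 57.5 uM) added 1 h before LPS (250 ng/mL) and ATP (1.25 mM) stimulation; lower signal means less secretion.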
Numbers stand for hits; - = inactive; ? = inconclusive; . = no result given; [ ] = dose if it differs, or a comment. This is one part of a sample in which hits are shown more often than they occur. Unless noted, the call rests on the fitted dose curve; in most records, active means well fitted curve in the direction sought with a large enough effect; inconclusive means small, poorly fitted or top-dose-only effect, or another doubt; inactive means no such curve, though single readings can be large; an effect the other way counts as inactive or inconclusive.

SMILES | TDP1 cell CPT | 12-LOX inh | HT1080-NT tox | HT1080 IDH1KD tx | TDP1 cell noCPT | IL-1B inflam inh
CC1Cc2ccccc2N1C(=O)/C=C/c1cccc(F)c1 (stereo unspecified) | - | - | - | - | - | -69
COc1ccc2[nH]c3c(NCCN(C(C)C)C(C)C)ncnc3c2c1 | 16.4µM | - | - | - | 18.4µM | -57.4
CC(C)NC(=O)N1CCN(C(=O)NC(C)C)[C@@H](C(=O)N[C@@H](CC2CCCCC2)C(N)=O)C1 | . | - | . | . | . | .
COc1ccc(Cc2nnc(N/N=C/c3ccc(N(C)C)cc3)[nH]c2=O)cc1OC | - | - | - | - | - | -
CCCCC(=O)N(C)c1c(CC)nc2c(OCc3ccc(C(F)(F)F)cc3)cccn12 | ? | - | ? | ? | ? | ?
CCCN1CCN(c2ncnc3c2nnn3Cc2ccccc2)CC1 | 16.4µM | - | - | ? | 20.6µM | -
CCOc1ccc(C(=O)/C=C/c2cn(CN3CCN(C)CC3)c3ccccc23)cc1 | - | - | - | ? | ? | -
COc1ccc(OC)c(NC(=O)Nc2nc(CN)cs2)c1 | ? | - | - | - | ? | -
CCOc1cc(/C=C2\C(=O)N(Cc3ccco3)C(C)=C2C(=O)OC)ccc1O | ? | ? | ? | - | ? | -105
CCc1ccccc1N(C)C(=O)c1cn(-c2cccc(OC)c2)c(=O)c2ccccc12 | 14.6µM | - | . | . | 16.4µM | .
CCOC(=O)C1=C(COC(=O)/C=C/c2ccc(OC)cc2)NC(=O)NC1C (stereo unspecified) | 9.2µM | - | - | ? | 21µM | -
COc1ccc(-n2nnc(-c3nsc(NC(=O)c4cccs4)n3)c2C)cc1OC | - | - | . | . | - | .
COc1ccc(Cl)cc1C(=O)N1CCC2(CC1)N(c1ccccc1)C(=O)CS2(=O)=O | . | - | . | . | . | .
COc1ccc2cnn(CC(=O)Nc3ccccc3F)c(=O)c2c1OC | . | - | . | . | . | .
COc1ccc(N2CCN(Cc3nc4c(c(=O)n(C)c(=O)n4C)n3C(C)C)CC2)cc1 | 1µM | - | . | . | 0.65µM | .
CC(C)n1nc(C(=O)NCC(C)(C)N2CCCCC2)c2ccccc2c1=O | . | - | . | . | . | .
CC(CN(C)C)CN1c2ccccc2Sc2ccccc21 (stereo unspecified) | ? | - | 16.4µM | ? | 18.4µM | ?
COc1cccc(C(=O)Nc2ccccc2-c2ccccc2)c1 | - | ? | - | - | ? | -
Cc1ccc2cc(CN(CC3CCCO3)S(=O)(=O)c3ccc4c(c3)OCCO4)c(=O)[nH]c2c1C (stereo unspecified) | 18.4µM | - | - | - | 20.6µM | -
Cc1nn(-c2ccccc2)c(OC(=O)C(C)C)c1Sc1ccc(Cl)cc1 | ? | ? | . | . | 10.3µM | .
COc1ccc(C(=O)OCc2nnc(-c3ccccc3)o2)cc1S(=O)(=O)N1CCCCC1C (stereo unspecified) | . | - | . | . | . | .
CC1CCc2c(sc(NC(=O)CSc3ncn[nH]3)c2C#N)C1 (stereo unspecified) | ? | - | - | ? | 23µM | -
CN(C)c1ccnc2c[cH-]cc12.[Fe].c1ccc(-[c-]2[c-](-c3ccccc3)[c-](-c3ccccc3)[c-](-c3ccccc3)[c-]2-c2ccccc2)cc1 (stereo unspecified) | 5.17µM | ? | - | - | 3.66µM | -
COc1ccc(C(=O)Nc2noc3ccccc23)cc1 | - | - | . | . | - | .
CCn1cc(CN2CCN(C(=O)c3ccoc3)CC2)ccc1=O | . | - | . | . | . | .
SMILES | TDP1 cell CPT | 12-LOX inh | HT1080-NT tox | HT1080 IDH1KD tx | TDP1 cell noCPT | IL-1B inflam inh
Cc1cccc(Nc2nnc(SCc3cc(=O)n4cc(C)ccc4n3)s2)c1 | 23µM | - | - | - | 23µM | -
CCOC(=O)Nc1ccc2c(c1)N(C(=O)CCN(C)C)c1ccccc1S2 | - | ? | - | - | - | ?
Cc1nnc(N2CCC(C(=O)NC3CCCCC3)CC2)c2nn(-c3ccccc3)c(C)c12 | - | - | . | . | - | .
COCCNC(=O)c1ccc2c(c1)N(C)C(CC(=O)N1CCC(C)CC1)CO2 (stereo unspecified) | . | - | . | . | . | .
Cc1ccc(C(=O)O)cc1NC(=S)NC(=O)c1ccc(COc2ccccc2)cc1 | ? | 2.8µM | - | - | ? | -
O=C(COc1ccc([N+](=O)[O-])cc1Cl)NCCc1ccccc1 | - | - | - | - | ? | -
CCCOc1ccc(C2C(C(=O)c3ccc(C)o3)=C(O)C(=O)N2Cc2ccco2)cc1OCC (stereo unspecified) | ? | ? | - | - | 23µM | -
COC(=O)C1CCN(S(=O)(=O)c2ccc(N3CCCCS3(=O)=O)cc2)CC1 | - | - | . | . | - | .
COc1ccc(S(=O)(=O)NCC(c2ccc(C)cc2)N2CCN(C)CC2)cc1 (stereo unspecified) | - | ? | - | - | ? | -
O=C(NC1C[C@H]2CC[C@@H](C1)N2C(=O)c1cccc(C(F)(F)F)c1)c1ccncc1 (stereo partly specified) | . | - | . | . | . | .
CCn1nccc1C(=O)N1CCC(N2C(=O)C(OCC3CC3)C23CCOCC3)CC1 (stereo unspecified) | . | - | . | . | . | .
O=S(=O)(NCCS(=O)(=O)N1CCN(c2cccc(Cl)c2)CC1)c1ccc(F)cc1 | - | - | . | . | 20.6µM | .
CN(C)S(=O)(=O)c1ccc2c(c1)nc(CCC(=O)NCCc1ccc(Cl)cc1)n2C | ? | - | - | - | - | -
O=C(NCc1ccc(F)cc1)c1ccnc(-c2nnc3ccc(Nc4ccccc4)nn23)c1 | . | - | . | . | . | .
COC(=O)C(C)Sc1ncnc2c1nnn2-c1ccc(F)cc1 (stereo unspecified) | - | - | ? | ? | ? | -
COCC(C)n1c(C)cc(C(=O)COc2ccc(S(=O)(=O)N3CCOCC3)cc2Cl)c1C (stereo unspecified) | 21µM | ? | - | - | ? | -
CC(C)(C)c1ccc(S(=O)(=O)NNC(=O)c2cc3ccccc3[nH]2)cc1 | ? | ? | 20.6µM | 20.6µM | ? | -
COc1ccc(NC(=O)C[C@H]2NC(=O)c3ccccc3NC2=O)cn1 | . | - | . | . | . | .
O=C(COC(=O)c1ccc(-c2ccccc2)cc1)Nc1ccccc1-c1ccccc1 | ? | - | - | - | 10.3µM | -
CCc1ccccc1NC(=S)N1CCN(c2cccc(OC)c2)CC1 | - | - | - | - | - | -
COC(=O)[C@@]12CCCCN1[C@H](c1ccc(SC3CCCCC3)cc1)[C@@H]1C(=O)N(C)C(=O)[C@@H]12 | ? | - | - | - | ? | -
Cc1ccc2c(c1)C(=O)C(=O)N2Cc1ccc(F)cc1 | 0.73µM | ? | - | - | 0.92µM | -
N#Cc1cccc(-c2ccc3ncnc(N4CCNCC4)c3c2)c1 | - | - | . | . | ? | .
COc1ccc(C(=O)Oc2c(Sc3ccccc3)c(C)nn2-c2ccccc2)c(OC)c1 | 18.4µM | ? | . | . | ? | .
CC(NC(=O)CCc1c[nH]c2ccccc12)c1cccs1 (stereo unspecified) | . | - | . | . | . | .
CN1CCN(c2ccccc2NC(=O)c2ccc(-c3ccc(Br)cc3)o2)CC1 | 3.26µM | . | ? | 2.59µM | 3.26µM | -
CC(C)SC1=NC(C)(C)C=C(/C=C/c2c(Cl)cccc2Cl)N1 | ? | . | ? | 21µM | ? | -82
